Assay results published in PubChem BioAssay AID493168 (National Center for Advancing Translational Sciences (NCATS), 2011).
Results filed as inconclusive are left out. Calls of active or inactive are those of the source. Calls follow the shape of the dose curve; as a rule, active = well fitted inhibition curve with a large enough effect; inconclusive = small, poorly fitted or top-dose-only effect, or effect the other way; inactive = flat fitted curve, though single readings scatter.

biological target: Ubiquitin carboxyl-terminal hydrolase 2 (Homo sapiens) (UniProt O75604); assay: Confirmation Assay for Inhibitors of Ubiquitin-specific Protease USP2a Using CHOP2 as the Reporter; conditions: USP2 core, Ub-CHOP2 coupled reporter fluorescence; series mostly up to 38.3 µM; activity change, negative = inhibition: at the top concentration; also: nearly all actives have a fitted effect of over 55% in size;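 as to activity change, negative = inhibition: plate controls were DMSO wells for no effect and full inhibition by NEM control for full effect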
Outline: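 USP2 core (10 nM final) was preincubated with compound for 30 min at RT in Tris-HCl pH 8.0, CaCl2, beta-mercaptoethanol, CHAPS. Ub-CHOP2 and reporter substrate (25 nM final each) were added, and fluorescence (Ex 485/Em 531 nm) was read after 60 min.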
Potency is read from the fitted curve at half-maximal effect.

Chain of Ubiquitin carboxyl-terminal hydrolase 2 (Homo sapiens) (O75604 whole entry, looked up): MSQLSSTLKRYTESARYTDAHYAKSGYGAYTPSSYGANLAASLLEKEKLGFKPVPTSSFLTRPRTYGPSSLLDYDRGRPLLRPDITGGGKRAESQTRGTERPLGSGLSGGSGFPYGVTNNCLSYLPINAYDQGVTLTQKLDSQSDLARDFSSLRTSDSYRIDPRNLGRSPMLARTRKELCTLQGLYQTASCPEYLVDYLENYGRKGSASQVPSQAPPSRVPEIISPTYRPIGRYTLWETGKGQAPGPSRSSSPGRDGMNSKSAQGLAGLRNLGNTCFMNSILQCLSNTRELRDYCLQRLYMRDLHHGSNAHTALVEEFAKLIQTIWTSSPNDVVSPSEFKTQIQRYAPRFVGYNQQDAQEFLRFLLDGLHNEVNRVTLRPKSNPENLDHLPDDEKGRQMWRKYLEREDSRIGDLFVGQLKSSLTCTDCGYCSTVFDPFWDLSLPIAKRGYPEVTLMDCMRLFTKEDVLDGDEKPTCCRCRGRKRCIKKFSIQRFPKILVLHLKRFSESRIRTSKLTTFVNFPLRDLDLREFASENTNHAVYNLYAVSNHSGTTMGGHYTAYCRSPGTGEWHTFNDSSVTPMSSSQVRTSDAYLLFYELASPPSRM

SMILES	Potency	activity change, negative = inhibition
COc1ccccc1C(=O)n1nc(-c2cccnc2)nc1NCc1ccccc1	5.85 µM (active)	–
CN(C)c1ccc(NC(=O)CSCc2nc3c(nnn3Cc3ccc(F)cc3)c(=O)[nH]2)cc1	–	1.9% (inactive)
C#CCOCCOCCOCCNc1nc(N2CCN(C(=O)CCCCCCCCCCNC(=O)[C@H]([C@@H](C)CC)n3cc(CCCCCN)nn3)CC2)nc(N2CCN(C(=O)CCCCCCCCCCNC(=O)[C@H](CCCCN)n3cc(CCCC(=O)O)nn3)CC2)n1	13.1 µM (active)	–
C=CC[C@@H](CC(=O)N(CCO)Cc1ccccc1)C(=O)NCCOC(=O)[C@H](CC=C)CC(=O)OC(C)(C)C	–	-0.238% (inactive)
CCO[C@H]1OC(C(=O)N2CCCCCCC2)=C[C@@H](c2ccc(C(F)(F)F)cc2)[C@@H]1CCCO	–	2.48% (inactive)
O=S(=O)(c1ccccc1)N(CC1CO1)c1cc(Cl)ccc1Cl (stereo not given)	–	-2.76% (inactive)
COc1ccc(NC(=O)CSc2nc3sc(C)cc3c(=O)n2C)c(OC)c1	–	-4.17% (inactive)
COc1ccc(S(=O)(=O)N2CCCCC2)cc1NC(=O)Cc1c[nH]c2ccccc12	–	-0.822% (inactive)
CC(=O)c1cccc(NC(=O)C(C)OC(=O)c2cc(=O)[nH]c3ccccc23)c1 (stereo not given)	6.56 µM (active)	–
Cc1ccc(-c2cc(-c3ccc(C)cc3)[n+](-c3ccc(C(=O)[O-])cc3)c(-c3ccc(C)cc3)c2)cc1	–	-2.45% (inactive)
CCOC(=O)C(C)Sc1nnc(Cn2c(=O)sc3ccccc32)n1-c1ccccc1 (stereo not given)	–	-7.73% (inactive)
COC(=O)c1ccc(CSc2ncnc3ccccc23)o1	–	1.14% (inactive)
CN1CCN(S(=O)(=O)c2ccc(N3CCN(S(=O)(=O)/C=C/c4ccccc4)CC3)nc2)CC1	–	-0.101% (inactive)
Cc1cc(=O)oc(C)c1C(=O)NCCc1ccccc1	–	3.7% (inactive)
c1coc(CNC2CCCCCCC2)c1	–	2.9% (inactive)
C/C(CC(=O)N1CCCC1)=N\NC(=O)c1cc2ccccc2cc1O	–	4.2% (inactive)
CCCCNc1nc2ccccc2nc1NS(=O)(=O)c1cccs1	–	3.77% (inactive)
Cc1cc(-c2csc(NC(=O)c3ccc(=O)[nH]c3)n2)c(C)n1Cc1ccccc1	–	-3.97% (inactive)
Cc1ccc(C(=O)N/C(=C/c2cccs2)C(=O)NCc2ccco2)cc1	–	4.83% (inactive)
COc1cccc(N2C(=O)C3CCCN3C2c2ccc(N(C)C)cc2)c1 (stereo not given)	–	-1.37% (inactive)

SMILES	Potency	activity change, negative = inhibition
O=C(COc1ccccc1)Nc1nnc(-c2ccc(Cl)s2)o1	–	0.422% (inactive)
O=C1CC(c2ccc(Cl)cc2)SC(N(c2ccccc2)c2ccccc2)=N1 (stereo not given)	–	-2.06% (inactive)
CCCCCc1ccc(OCCOCCn2c[n+](C)c3ccccc32)c(CCCCC)c1	–	-16.2% (inactive)
O=C(COc1ccccc1)N1CCN(C(=O)Cc2ccccc2)CC1	–	-1.37% (inactive)
CCN(CC)c1ccc2nc3ccccc3[n+](CC)c2c1	–	-10.3% (inactive)
COCCCNCCCOc1ccc(C)cc1Br	–	-2.1% (inactive)
O=C(CCSCc1ccc(Cl)cc1)NCCc1ccccc1	–	-2.88% (inactive)
CC(=O)OCC(=O)Nc1ccc(Cl)cc1Cl	–	0.0981% (inactive)
Cc1cc(=O)n2[nH]c(-c3sccc3-n3c(C)ccc3C)cc2n1	–	-6.92% (inactive)
Cc1ccc(C)n1NC(=O)c1ccccc1O	–	-3.08% (inactive)
CCN(Cc1ccncc1)C(=O)c1cccs1	–	-0.752% (inactive)
O=C(NN1C(=O)/C(=C/C=C/c2ccco2)SC1=S)c1ccncc1	13.1 µM (active)	–
CC(OC(=O)c1nsc(Cl)c1Cl)C(=O)NCc1ccco1 (stereo not given)	–	-1.99% (inactive)
C=CCOc1cccc(C2C(C(=O)c3ccco3)=C(O)C(=O)N2CCN(CC)CC)c1 (stereo not given)	–	3.3% (inactive)
CC1(C)CC(=O)C2=C(C1)Oc1ncn(CCCO)c(=N)c1C2c1ccccc1 (stereo not given)	–	-1.72% (inactive)
O=C1c2ccccc2C(=O)N1CCC1=CCCCC1	–	-1.52% (inactive)
O=C(O)CP(=O)(c1ccccc1)c1ccccc1	–	0.641% (inactive)
COc1ccc(-c2nc(Cn3c(SCc4ccc(F)cc4)nc4ccncc43)c(C)o2)cc1OC	–	-0.811% (inactive)
CCOC(=O)N1CCN(C(=O)CN(c2cccc(C)c2)S(=O)(=O)c2ccccc2)CC1	–	-1.01% (inactive)
O=c1oc2ccccc2n1Cn1c(=O)oc2ccccc21	–	2.63% (inactive)
